This note sets out measurements from PubChem BioAssay (NCATS).

Experiment [1] in a line: Primary qHTS for inhibitors of nuclear receptor binding SET domain protein 2 (NSD2) in an isogenic RCH-ACV NSD2 p.E1099K mutant (9B) (AID 1645876). As to conditions: RCH-ACV NSD2 E1099K (9B) viability, CellTiter-Glo, 72 h; series mostly up to 44.9 µM.
Experiment [2] in a line: Primary qHTS for inhibitors of nuclear receptor binding SET domain protein 2 (NSD2) in an RCH-ACV wild type WT cells (2C) (AID 1645877). As to conditions: RCH-ACV (leukaemia line) NSD2 WT (2C) viability, CellTiter-Glo, 72 h; series mostly up to 44.9 µM.

Where “and” joins values, the source holds several entries; their conditions need not be identical. Equal values may be shown once. Results filed as inconclusive are left out. Values without a mark were called inactive. Calls of active or inactive are those of the source. Calls come from the whole dose curve; as a rule, active = well fitted curve in the direction sought with a large enough effect; inconclusive = small, poorly fitted or top-dose-only effect, or another doubt; inactive = no such curve, though single readings can be large; an effect the other way counts as inactive or inconclusive. Where a SMILES comes first, the peptide text is derived from it. [ ]: non-standard residue; d: D form. Hyp = O=C(O)[CH]1C[CH](O)CN1; Phe(ol) = N[CH](CO)Cc1ccccc1; Iva = CC[C](C)(N)C(=O)O; Aib = CC(C)(N)C(=O)O
% is set by controls: 0 for no effect and ±100 for the full control effect; potency is the fitted concentration of half-maximal effect.
Note: nearly all actives have a fitted effect of over 70% in size.

With `COc1cc2c(cc1O)C1(Cc3ccc4c(c3C1O)OCO4)[N+](C)([O-])CC2` (stereo not given), the Potency entry in experiment [1] is “inactive”. `Nc1ncnc2c1nc(Cl)n2C1OC2COP(=O)(O)OC2C1O` (stereo not given): the Potency in experiment [1] was 2.05 µM (active); in experiment [2], 2.9 µM (active).

For the compound `Cc1cc(-c2ncc(-c3cccnc3)cc2/C=C/c2ccccc2)cnc1-c1cccnc1`, the Potency entry in experiment [1] and in experiment [2] was “inactive” throughout. For the compound `CC(=O)OC[C@]12[C@H](OC(C)=O)[C@H](OC(=O)c3ccccc3)[C@@H]3[C@@H](OC(C)=O)[C@]1(OC3(C)C)[C@H](C)C[C@H](OC(C)=O)[C@@H]2OC(=O)c1ccccc1`, the Potency result in experiment [1] was “inactive”. On to `C/C(=C/C=C\C=C\Cc1cnco1)[C@@H](O)C(C)(C)C(N)=O`, for which the Potency entry in experiment [1] and in experiment [2] was “inactive” in each case.

Turning to `CC(O)(C(=O)O)C1CCC2(C)C1CCC1(C)C2CCC2C3(C)CCC(O)C(C)(COC4OC(CO)C(O)C(O)C4O)C3CCC21C` (stereo not given), the Potency result in experiment [1] and in experiment [2] was “inactive” each time.

Regarding `C=C(COC(=O)C(O)C(O)CN)C12OC1C1(C)C(=CC2=O)C(O)C(O)CC1C` (stereo not given), the Potency entry in experiment [1] and in experiment [2] was “inactive” each time.

In the case of `c1cc(-c2cnn3cc(-c4ccc(N5CCNCC5)cc4)cnc23)c2cccnc2c1`, in experiment [1], the Potency is 5.25 µM (active). In the case of `C[C@H]1CC[C@@]2(OC1)O[C@H]1CC3C4CC[C@H]5C[C@@H](O)CC[C@]5(C)C4=CC(=O)[C@]3(C)[C@H]1[C@@H]2C` (stereo not given in full), the Potency entry in experiment [1] and in experiment [2] was “inactive” in each case.

As to `O=C1Nc2ccccc2-c2nc3ccccc3c(=O)n2-c2c(O)cccc21`, the Potency result in experiment [1] and in experiment [2] was “inactive” throughout.

On to `NS(=O)(=O)c1ccc(NC(=O)Nc2ccc(F)cc2)cc1`, for which the Potency entry in experiment [1] and in experiment [2] was “inactive” throughout. Regarding `CCC(C)C1NC(=O)C(Cc2ccccc2)NC(=O)C(CCCCCC(=O)C(O)CO)NC(=O)C2CCCCN2C1=O` (stereo not given), the values for the Potency in experiment [1] and in experiment [2] were 6.08 µM (active) and 2.16 µM (active), respectively. For `CC(C)=CCC/C(C)=C/COCC1OC(n2ccc(=O)[nH]c2=O)C(O)C1O` (stereo not given) the same measures were 4.01 µM (active) and 2.01 µM (active). In the same order, the values of `C=C[C@@]1(C)CCC2C(=CCC3[C@]2(C)CCC[C@@]3(C)C(=O)O)C1` (stereo not given in full) are “inactive” and “inactive”.

In the case of `CC(C)=CCCC1(C)/C=C/C(OC(=O)C=C(C)C)C(C)(O)/C=C/C(=O)/C(CO)=C\C1` (stereo not given), the Potency in experiment [1] was 11.2 µM (active).

For `Cc1ccc(OC[C@H](O)[C@H](C)NC(C)C)c2c1CCC2`, the Potency entry in experiment [1] is “inactive”. For `Cc1sc2c(c1C)C(c1ccc(Cl)cc1)=N[C@@H](CC(=O)Nc1ccc(OCCOCCOCCOCCNc3cccc4c3C(=O)N(C3CCC(=O)NC3=O)C4=O)cc1)c1nnc(C)n1-2` (stereo not given in full), the Potency in experiment [1] was 4 nM (active) and 10.5 nM (active); in experiment [2], 3.2 nM (active) and 14.8 nM (active). For the compound `CC1(C)CC[C@]2(C(=O)O[C@@H]3O[C@H](CO)[C@@H](O)[C@H](O)[C@H]3O)CC[C@]3(C)C(=CCC4[C@@]5(C)CC[C@H](O[C@@H]6O[C@H](C(=O)O)[C@H](O)[C@H](O)[C@H]6O)C(C)(C)C5CC[C@]43C)[C@@H]2C1` (stereo not given in full), the Potency in experiment [1] was 6.08 µM (active); in experiment [2] it was 5.41 µM (active). Consider `CCCOc1ccc(CCc2nc3cc(-c4c(C)noc4C)ccc3n2CCN2CCOCC2)cc1`, for which the Potency in experiment [1] and in experiment [2] was 8.33 µM (active) in each case. On to `C=C1C(=O)OC2/C=C(\CO)CC/C=C(\C=O)C(OC)C(OC(=O)C(C)CC)C12` (stereo not given), for which the Potency in experiment [1] was 7.96 µM (active); in experiment [2] it was 5.02 µM (active). For `O=C(NO)c1cnc(N2CCN(S(=O)(=O)c3ccc4ccccc4c3)CC2)nc1` the same measures were 0.252 µM (active) and 0.252 µM (active). In the same order, the values of `CC1CCC/C=C/C(=O)c2c(O)cc(O)cc2CC(=O)O1` (stereo not given) are 2.9 µM (active) and 2.05 µM (active). For `COc1ccccc1S(=O)(=O)Nc1ccc2c(c1)CN(C)C(=O)N2` the same measures were 1.83 µM (active) and 1.63 µM (active). Regarding `CCc1cc(C(N)=O)ccc1-n1nc(C(C)C)c2c(-n3cnc(-c4cnn(C)c4)c3)ccnc21`, the Potency is 1.18 µM (active) in experiment [1] and 1.05 µM (active) in experiment [2]. Turning to `CC1CCCC(O)CC(=O)c2c(O)cc(O)cc2CC(=O)O1` (stereo not given), the Potency was 8.01 µM (active) in experiment [1] and 5.05 µM (active) in experiment [2]. For `C=C1CC[C@@H](O)[C@]2(C)CC[C@H]3C(=C)C(=O)O[C@@H]3[C@@H]12` the same measures were 20.5 µM (active) and 16.3 µM (active).

As for `Cc1ccc(C)c(-c2cc(C(F)(F)F)nn2-c2ccc(S(N)(=O)=O)cc2)c1`, the Potency was 20.5 µM (active) in experiment [1] and 25.8 µM (active) in experiment [2]. For `C[C@@H]1O[C@@H](O[C@H]2[C@H](OC(=O)[C@]34CCC(C)(C)C[C@H]3C3=CCC5[C@@]6(C)C[C@H](O)[C@H](O[C@@H]7O[C@H](CO)[C@@H](O)[C@H](O)[C@H]7O)[C@](CO)(C(=O)O)C6CC[C@@]5(C)[C@]3(C)C[C@H]4O)OC[C@H](O)[C@@H]2O)[C@H](O)[C@H](O)[C@H]1O[C@@H]1OC[C@@H](O)[C@H](O[C@@H]2OC[C@](O)(CO)[C@H]2O)[C@H]1O` (stereo not given in full) the same measures were 0.772 µM (active) and 0.547 µM (active).

Consider `CN(CC1COCCO1)S(=O)(=O)Nc1ccc2ccc3ncc(-c4cnn(C)c4)cc3c(=O)c2c1` (stereo not given), for which the Potency in experiment [1] was 5.15 µM (active); in experiment [2] it was 9.16 µM (active).

Consider `COC1CC/C=C(\C)C(=O)Nc2cc(O)cc(c2)CC(C)CC(OC)C(O)C(C)/C=C(\C)C1OC(N)=O` (stereo not given), for which the values for the Potency in experiment [1] and in experiment [2] were 2.52 µM (active) and 2.82 µM (active), respectively.

As to `CO[C@H]1[C@@H](O)[C@H](O[C@H]2CC[C@@]3(C)C(CCC4C3CC[C@]35COC6(COC(=O)C6)C3CCC45O)C2)O[C@@H](C)[C@@H]1OC1OC(CO)C(OC2OC(CO)C(O)C(O)C2O)C(O)C1O` (stereo not given in full), the Potency in experiment [1] and in experiment [2] was 3.88 µM (active) each time. Consider `C=C1C(=O)O[C@H]2/C=C(/C)[C@@H](OC(C)=O)C/C=C(\C)C[C@@H](OC(=O)/C(=C/C)COC(=O)/C(=C/C)CO)[C@@H]12`, for which the Potency was 1.78 µM (active) in experiment [1] and 1.12 µM (active) in experiment [2]. In the same order, the values of `C/C=C(\C)C(=O)OC1C[C@@]2(COC(C)=O)O[C@H]2/C=C\[C@@]2(C)O[C@@H]2[C@H]2OC(=O)C(COC(C)=O)=C12` (stereo not given in full) are 8.93 µM (active) and 5.63 µM (active). For `CC(=O)O[C@@H]1CC[C@@]2(C)C(CC[C@]3(C)C2[C@H](O)C=C2[C@H]4[C@@H](C)[C@H](C)CC[C@]4(C)CC[C@]23C)[C@@]1(C)C(=O)O` (stereo not given in full) the same measures were “inactive” and “inactive”. Regarding `CC1=CC2/C=C(\C)CCC(O)C(=O)C(O)CC(=O)C23C(=O)NC(CC(C)C)C3C1C` (stereo not given), the Potency in experiment [1] is 11.2 µM (active); in experiment [2], 6.32 µM (active). As for `C=C1C(=O)O[C@@H]2[C@H]1CC(=O)[C@H](C)[C@@](O)(C(=O)/C=C/C)[C@H]2OC(=O)C(C)CC` (stereo not given in full), the Potency in experiment [1] was 1.27 µM (active); in experiment [2] it was 0.45 µM (active). Turning to `C=C1C(=O)O[C@@H]2C[C@@]3(C)CCCC(=C)[C@]3(O)C[C@H]12`, the Potency in experiment [1] is 8.17 µM (active); in experiment [2] it was 6.49 µM (active).

With `COc1cc(CCC2=NN=C(NC(=O)c3ccc(N4C[C@@H](C)N[C@@H](C)C4)cc3)C2)cc(OC)c1`, the Potency in experiment [1] and in experiment [2] was 5.78 µM (active) throughout. Regarding `CC(=O)OC1C(O)CC2(C)C(CCC3(C)C2CC=C2C4C5(CCC(CO[C@@H]6O[C@H](CO)[C@@H](O)[C@H](O)[C@H]6O)(OC5=O)C4(C)O)C(O)CC23C)C1(C)C` (stereo not given in full), the Potency result in experiment [1] and in experiment [2] was “inactive” in each case. For the compound `C=C(NC(=O)C(=C)NC(=O)c1csc(C2=NC3c4csc(n4)C4NC(=O)c5csc(n5)C(C(C)(O)C(C)O)NC(=O)C5CSC(=N5)/C(=C/C)NC(=O)C(C(C)O)NC(=O)c5csc(n5)C3(CC2)NC(=O)C(C)NC(=O)C(=C)NC(=O)C(C)NC(=O)C(C(C)CC)NC2C=Cc3c(C(C)O)cc(nc3C2O)C(=O)OC4C)n1)C(N)=O` (stereo not given), the figures for the Potency in experiment [1] and in experiment [2] were 2.3 µM (active) and 0.916 µM (active), respectively. Turning to `CCC(C)(NC(=O)C(CCC(N)=O)NC(=O)C1CC(O)CN1C(=O)C(C)(C)NC(=O)C(C)(C)NC(=O)C(CC(C)C)NC(=O)CNC(=O)C(NC(=O)C(C)(C)NC(=O)C(C)(C)NC(=O)C(C)(C)NC(=O)C(Cc1ccccc1)NC(C)=O)C(C)C)C(=O)N1CC(O)CC1C(=O)NC(C)(C)C(=O)NC(CO)Cc1ccccc1` (stereo not given) (Ac-F[Aib][Aib][Aib]VGL[Aib][Aib][Hyp]Q[Iva][Hyp][Aib][Phe(ol)]; configuration not given here), the activity change, negative = viability loss in experiment [1] was -11.4% [at 9.23 µM]. Moreover, in experiment [2], the activity change, negative = cell killing was -29.8% [at 9.23 µM].

On to `Nc1c(S(=O)(=O)c2ccccc2)c2nc3ccccc3nc2n1-c1ccc(F)cc1`, for which the Potency entry in experiment [1] and in experiment [2] was “inactive” each time. For `O=C1Cc2c([nH]c3ccc(Br)cc23)-c2ncccc2N1`, the Potency in experiment [1] is 2.9 µM (active); in experiment [2], 2.58 µM (active).

Take `NC(=O)CCCSc1nc(N)nc(-c2c(Cl)cc3c4c(cccc24)COC3)n1`: the results for the Potency in experiment [1] and in experiment [2] were 0.183 µM (active) and 0.23 µM (active), respectively.

In the case of `CC(=O)O[C@@H]1CC[C@@]2(C)[C@H](CC[C@@H]3[C@@H]2C[C@H](OC(C)=O)[C@]2(C)[C@@H](C(C)=O)CC[C@@H]32)C1`, the Potency in experiment [1] and in experiment [2] was 23 µM (active) throughout. Regarding `CC(=O)O[C@@H]1C[C@@]23C[C@@]24CC[C@H](O[C@@H]2OC[C@H](O)[C@H](O)[C@H]2O)C(C)(C)[C@@H]4CC[C@H]3[C@]2(C)[C@@H](O)C34O[C@H](C[C@@H](C)[C@@H]3[C@@]12C)[C@@H](C(C)(C)O)O4`, the Potency result in experiment [1] and in experiment [2] was “inactive” each time. In the case of `O=C(/C=C/c1ccccc1O)O[C@@H]1O[C@H](CO)[C@@H](O)[C@H](O)[C@H]1O`, the Potency entry in experiment [1] and in experiment [2] was “inactive” each time.

With `CCC(C)C(=O)O[C@H]1[C@@H](OC(=O)c2ccoc2)C[C@](C)(O)[C@]23OC(C)(C)[C@H](C[C@H](OC(=O)c4ccoc4)[C@]12COC(C)=O)[C@H]3OC(C)=O` (stereo not given in full), the Potency result in experiment [1] and in experiment [2] was “inactive” each time. As to `COC(=O)CC1OC(C)C2=C(O)c3c(O)cccc3C(=O)C23OC13` (stereo not given), the Potency in experiment [1] was 2.84 µM (active); in experiment [2] it was 2.01 µM (active).

Regarding `C[C@@H]1C[C@H]2O[C@@]3(O[C@@H]2C(C)(C)O)C(O)[C@@]2(C)C4CCC5C(C)(C)[C@@H](O[C@H]6OC[C@H](O)[C@@H](O)[C@@H]6O)CC[C@@]56C[C@@]46CC[C@]2(C)C13` (stereo not given in full), the Potency entry in experiment [1] and in experiment [2] was “inactive” throughout.
